# Experiments:
# [1] = target: Sphingosine kinase 1 (Homo sapiens) (UniProt Q9NYA1); conditions: at 1 µM;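 note: mean SPHK1 inhibition value reported from the GSK PKIS kinase panel screen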
# [2] = target: T1, Sphingosine kinase 2 (Homo sapiens) (UniProt Q9NRA0); conditions: at 0.1 µM
# T1 sequence (whole entry): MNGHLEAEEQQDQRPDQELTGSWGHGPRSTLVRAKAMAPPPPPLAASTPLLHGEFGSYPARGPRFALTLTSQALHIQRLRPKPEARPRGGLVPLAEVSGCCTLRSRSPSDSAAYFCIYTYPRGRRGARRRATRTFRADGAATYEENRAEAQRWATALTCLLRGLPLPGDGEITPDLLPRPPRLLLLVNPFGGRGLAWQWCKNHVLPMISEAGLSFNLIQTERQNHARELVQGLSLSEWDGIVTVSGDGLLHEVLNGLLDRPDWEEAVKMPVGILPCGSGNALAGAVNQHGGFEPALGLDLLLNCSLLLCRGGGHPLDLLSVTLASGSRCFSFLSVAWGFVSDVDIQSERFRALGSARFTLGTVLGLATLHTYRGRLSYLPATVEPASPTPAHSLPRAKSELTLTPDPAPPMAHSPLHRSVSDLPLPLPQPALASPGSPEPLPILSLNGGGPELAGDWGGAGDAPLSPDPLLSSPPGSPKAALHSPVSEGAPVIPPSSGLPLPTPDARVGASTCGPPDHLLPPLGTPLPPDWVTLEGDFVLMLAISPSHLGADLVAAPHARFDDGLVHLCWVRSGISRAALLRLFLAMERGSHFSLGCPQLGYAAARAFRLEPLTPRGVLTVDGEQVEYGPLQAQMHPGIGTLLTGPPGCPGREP
# [3] = target: T1, Sphingosine kinase 2 (Homo sapiens); conditions: at 1 µM
# [4] = target: Casein kinase II subunit alpha (Homo sapiens) (UniProt P68400); conditions: at 0.1 µM
# Sequence of Casein kinase II subunit alpha (Homo sapiens) (P68400 whole entry, looked up): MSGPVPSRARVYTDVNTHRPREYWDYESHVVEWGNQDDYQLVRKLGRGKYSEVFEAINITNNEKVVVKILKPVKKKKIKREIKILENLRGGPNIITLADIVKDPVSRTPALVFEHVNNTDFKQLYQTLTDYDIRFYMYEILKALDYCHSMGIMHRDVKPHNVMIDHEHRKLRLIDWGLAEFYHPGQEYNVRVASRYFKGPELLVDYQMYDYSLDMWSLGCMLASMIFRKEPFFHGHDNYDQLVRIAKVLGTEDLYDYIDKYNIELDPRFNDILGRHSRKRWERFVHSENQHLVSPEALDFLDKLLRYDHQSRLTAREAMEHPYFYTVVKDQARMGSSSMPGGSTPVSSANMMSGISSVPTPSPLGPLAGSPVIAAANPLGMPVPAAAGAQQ
# [5] = target: Casein kinase II subunit alpha (Homo sapiens) (UniProt P68400); conditions: at 1 µM
# [6] = target: T2, Inhibitor of nuclear factor kappa-B kinase subunit alpha (Homo sapiens) (UniProt O15111); conditions: at 0.1 µM
# T2 sequence (whole entry): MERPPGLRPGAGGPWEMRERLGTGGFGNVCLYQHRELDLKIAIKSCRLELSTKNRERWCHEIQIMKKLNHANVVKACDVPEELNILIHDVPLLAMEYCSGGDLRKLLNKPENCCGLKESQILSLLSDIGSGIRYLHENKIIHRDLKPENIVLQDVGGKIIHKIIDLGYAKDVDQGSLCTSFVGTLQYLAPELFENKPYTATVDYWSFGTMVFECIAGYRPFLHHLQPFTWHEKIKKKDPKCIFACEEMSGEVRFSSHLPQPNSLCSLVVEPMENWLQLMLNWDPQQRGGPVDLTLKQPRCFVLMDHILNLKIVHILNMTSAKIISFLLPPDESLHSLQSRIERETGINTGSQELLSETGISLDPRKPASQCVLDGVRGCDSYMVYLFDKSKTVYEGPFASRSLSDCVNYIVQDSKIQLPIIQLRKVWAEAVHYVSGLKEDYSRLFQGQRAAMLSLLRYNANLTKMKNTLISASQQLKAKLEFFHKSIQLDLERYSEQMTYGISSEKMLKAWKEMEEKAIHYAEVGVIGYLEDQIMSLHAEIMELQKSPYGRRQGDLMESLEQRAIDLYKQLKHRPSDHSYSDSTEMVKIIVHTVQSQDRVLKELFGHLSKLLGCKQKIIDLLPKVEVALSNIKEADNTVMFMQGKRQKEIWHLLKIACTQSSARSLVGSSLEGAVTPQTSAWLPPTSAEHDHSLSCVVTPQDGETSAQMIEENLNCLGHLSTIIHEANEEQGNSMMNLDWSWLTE
# [7] = target: T2, Inhibitor of nuclear factor kappa-B kinase subunit alpha (Homo sapiens); conditions: at 1 µM
# [8] = target: T3, Inhibitor of nuclear factor kappa-B kinase subunit beta (Homo sapiens) (UniProt O14920); conditions: at 0.1 µM
# T3 sequence (whole entry): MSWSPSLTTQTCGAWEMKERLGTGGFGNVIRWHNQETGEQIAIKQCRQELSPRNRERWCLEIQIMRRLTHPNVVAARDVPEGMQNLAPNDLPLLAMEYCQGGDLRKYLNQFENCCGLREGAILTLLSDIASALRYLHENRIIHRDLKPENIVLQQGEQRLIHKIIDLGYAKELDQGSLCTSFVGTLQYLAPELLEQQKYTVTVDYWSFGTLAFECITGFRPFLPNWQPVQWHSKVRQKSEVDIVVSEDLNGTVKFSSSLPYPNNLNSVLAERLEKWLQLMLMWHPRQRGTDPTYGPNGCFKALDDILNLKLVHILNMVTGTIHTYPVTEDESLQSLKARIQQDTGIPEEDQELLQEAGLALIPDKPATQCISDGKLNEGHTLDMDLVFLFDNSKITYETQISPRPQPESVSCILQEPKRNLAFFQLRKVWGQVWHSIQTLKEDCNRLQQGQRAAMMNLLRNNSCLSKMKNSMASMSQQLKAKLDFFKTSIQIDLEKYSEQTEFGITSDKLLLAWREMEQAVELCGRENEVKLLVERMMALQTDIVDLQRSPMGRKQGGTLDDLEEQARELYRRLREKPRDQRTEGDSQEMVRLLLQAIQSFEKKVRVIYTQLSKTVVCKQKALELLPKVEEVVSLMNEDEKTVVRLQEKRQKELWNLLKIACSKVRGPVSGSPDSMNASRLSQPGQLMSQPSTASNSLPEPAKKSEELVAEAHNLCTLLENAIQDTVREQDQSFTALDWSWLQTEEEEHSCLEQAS
# [9] = target: T3, Inhibitor of nuclear factor kappa-B kinase subunit beta (Homo sapiens); conditions: at 1 µM
# [10] = target: T4, Inhibitor of nuclear factor kappa-B kinase subunit epsilon (Homo sapiens) (UniProt Q14164); conditions: at 0.1 µM
# T4 sequence (whole entry): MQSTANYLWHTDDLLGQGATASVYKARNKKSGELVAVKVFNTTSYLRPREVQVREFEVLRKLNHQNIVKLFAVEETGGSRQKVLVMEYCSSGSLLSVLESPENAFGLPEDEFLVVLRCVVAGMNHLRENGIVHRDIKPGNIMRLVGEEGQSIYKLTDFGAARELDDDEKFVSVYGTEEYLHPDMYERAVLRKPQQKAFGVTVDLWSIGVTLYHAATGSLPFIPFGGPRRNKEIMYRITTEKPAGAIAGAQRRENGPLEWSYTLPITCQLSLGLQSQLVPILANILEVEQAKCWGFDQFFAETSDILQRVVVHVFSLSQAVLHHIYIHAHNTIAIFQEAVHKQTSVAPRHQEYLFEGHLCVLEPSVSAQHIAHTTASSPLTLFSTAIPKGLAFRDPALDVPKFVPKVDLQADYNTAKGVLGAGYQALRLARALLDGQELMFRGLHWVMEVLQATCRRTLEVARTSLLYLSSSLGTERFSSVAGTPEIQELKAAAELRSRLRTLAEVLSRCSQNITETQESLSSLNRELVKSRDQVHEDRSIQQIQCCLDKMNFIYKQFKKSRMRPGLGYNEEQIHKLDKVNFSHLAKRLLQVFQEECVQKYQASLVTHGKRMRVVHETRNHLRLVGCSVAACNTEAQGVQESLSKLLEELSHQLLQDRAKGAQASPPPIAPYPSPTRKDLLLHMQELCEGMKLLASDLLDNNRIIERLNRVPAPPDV
# [11] = target: T4, Inhibitor of nuclear factor kappa-B kinase subunit epsilon (Homo sapiens); conditions: at 1 µM
# [12] = target: T5, Serine/threonine-protein kinase Nek1 (Homo sapiens) (UniProt Q96PY6); conditions: at 0.1 µM
# T5 sequence (whole entry): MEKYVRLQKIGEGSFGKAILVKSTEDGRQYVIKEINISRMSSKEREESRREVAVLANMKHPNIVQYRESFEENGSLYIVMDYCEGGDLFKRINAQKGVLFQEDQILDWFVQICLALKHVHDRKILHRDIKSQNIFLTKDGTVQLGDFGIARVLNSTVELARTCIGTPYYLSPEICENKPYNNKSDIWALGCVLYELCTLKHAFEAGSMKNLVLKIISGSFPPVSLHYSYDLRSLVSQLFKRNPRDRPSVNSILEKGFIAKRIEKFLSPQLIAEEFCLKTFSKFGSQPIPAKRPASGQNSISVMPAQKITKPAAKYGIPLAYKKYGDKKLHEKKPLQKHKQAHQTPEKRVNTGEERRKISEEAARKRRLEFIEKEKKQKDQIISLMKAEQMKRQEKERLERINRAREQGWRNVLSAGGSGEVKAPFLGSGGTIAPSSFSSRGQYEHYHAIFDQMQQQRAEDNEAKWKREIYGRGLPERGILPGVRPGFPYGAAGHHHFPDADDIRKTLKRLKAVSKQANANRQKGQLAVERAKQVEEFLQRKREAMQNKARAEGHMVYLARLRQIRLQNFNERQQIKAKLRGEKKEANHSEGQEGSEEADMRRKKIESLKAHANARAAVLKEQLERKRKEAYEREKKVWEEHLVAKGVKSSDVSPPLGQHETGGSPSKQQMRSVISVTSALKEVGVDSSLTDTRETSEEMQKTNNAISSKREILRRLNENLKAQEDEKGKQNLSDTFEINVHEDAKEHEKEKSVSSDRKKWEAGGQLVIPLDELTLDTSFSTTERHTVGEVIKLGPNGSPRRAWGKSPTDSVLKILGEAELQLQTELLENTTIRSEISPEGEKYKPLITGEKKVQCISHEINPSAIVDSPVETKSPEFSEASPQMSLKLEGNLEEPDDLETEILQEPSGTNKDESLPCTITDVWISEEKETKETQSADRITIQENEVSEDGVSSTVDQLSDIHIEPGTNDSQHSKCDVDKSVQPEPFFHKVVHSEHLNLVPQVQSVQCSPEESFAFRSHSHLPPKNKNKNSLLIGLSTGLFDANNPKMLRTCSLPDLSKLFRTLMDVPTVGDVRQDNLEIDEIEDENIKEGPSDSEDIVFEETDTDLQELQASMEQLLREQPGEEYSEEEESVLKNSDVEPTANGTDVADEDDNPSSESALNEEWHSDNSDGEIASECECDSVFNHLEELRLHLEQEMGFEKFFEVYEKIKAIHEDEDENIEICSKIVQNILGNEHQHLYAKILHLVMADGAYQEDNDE
# [13] = target: T5, Serine/threonine-protein kinase Nek1 (Homo sapiens); conditions: at 1 µM
# [14] = target: T6, Serine/threonine-protein kinase Nek2 (Homo sapiens) (UniProt P51955); conditions: at 0.1 µM
# T6 sequence (whole entry): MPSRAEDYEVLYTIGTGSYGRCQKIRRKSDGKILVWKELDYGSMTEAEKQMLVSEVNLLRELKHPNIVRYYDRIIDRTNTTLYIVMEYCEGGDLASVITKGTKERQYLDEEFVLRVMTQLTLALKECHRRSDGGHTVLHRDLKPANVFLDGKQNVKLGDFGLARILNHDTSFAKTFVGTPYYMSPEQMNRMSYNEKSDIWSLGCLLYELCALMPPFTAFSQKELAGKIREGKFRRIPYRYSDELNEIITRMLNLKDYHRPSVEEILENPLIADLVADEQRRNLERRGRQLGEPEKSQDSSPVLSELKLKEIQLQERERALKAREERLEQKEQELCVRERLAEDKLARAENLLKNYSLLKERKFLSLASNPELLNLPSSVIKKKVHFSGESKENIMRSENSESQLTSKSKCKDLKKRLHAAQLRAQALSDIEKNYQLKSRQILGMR
# [15] = target: T6, Serine/threonine-protein kinase Nek2 (Homo sapiens); conditions: at 1 µM
# [16] = target: Serine/threonine-protein kinase Nek6 (Homo sapiens) (UniProt Q9HC98); conditions: at 0.1 µM
# Sequence of Serine/threonine-protein kinase Nek6 (Homo sapiens) (Q9HC98 whole entry): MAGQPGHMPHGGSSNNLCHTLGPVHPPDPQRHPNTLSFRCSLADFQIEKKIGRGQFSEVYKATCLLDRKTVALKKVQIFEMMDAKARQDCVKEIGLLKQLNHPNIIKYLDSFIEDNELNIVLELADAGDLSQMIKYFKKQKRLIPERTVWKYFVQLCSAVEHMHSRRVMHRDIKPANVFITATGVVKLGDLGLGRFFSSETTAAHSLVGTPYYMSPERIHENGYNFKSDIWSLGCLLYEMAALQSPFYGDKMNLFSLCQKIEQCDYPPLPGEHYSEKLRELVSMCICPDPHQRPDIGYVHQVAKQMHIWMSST
# [17] = target: Serine/threonine-protein kinase Nek6 (Homo sapiens) (UniProt Q9HC98); conditions: at 1 µM
# [18] = target: Serine/threonine-protein kinase Nek7 (Homo sapiens) (UniProt Q8TDX7); conditions: at 0.1 µM
# Sequence of Serine/threonine-protein kinase Nek7 (Homo sapiens) (Q8TDX7 whole entry, looked up): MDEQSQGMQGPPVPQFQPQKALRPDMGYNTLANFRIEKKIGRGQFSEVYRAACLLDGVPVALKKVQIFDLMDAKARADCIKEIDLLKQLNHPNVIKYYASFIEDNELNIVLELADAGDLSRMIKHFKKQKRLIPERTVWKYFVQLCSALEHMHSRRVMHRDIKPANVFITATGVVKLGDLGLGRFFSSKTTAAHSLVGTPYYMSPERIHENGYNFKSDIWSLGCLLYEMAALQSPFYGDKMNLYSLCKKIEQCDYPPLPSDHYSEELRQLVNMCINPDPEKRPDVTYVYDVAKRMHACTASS
# [19] = target: Serine/threonine-protein kinase Nek7 (Homo sapiens) (UniProt Q8TDX7); conditions: at 1 µM
# [20] = target: T7, Serine/threonine-protein kinase Nek9 (Homo sapiens) (UniProt Q8TD19); conditions: at 0.1 µM;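 note: reported value is the mean percent inhibition of NEK9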
# T7 sequence (whole entry): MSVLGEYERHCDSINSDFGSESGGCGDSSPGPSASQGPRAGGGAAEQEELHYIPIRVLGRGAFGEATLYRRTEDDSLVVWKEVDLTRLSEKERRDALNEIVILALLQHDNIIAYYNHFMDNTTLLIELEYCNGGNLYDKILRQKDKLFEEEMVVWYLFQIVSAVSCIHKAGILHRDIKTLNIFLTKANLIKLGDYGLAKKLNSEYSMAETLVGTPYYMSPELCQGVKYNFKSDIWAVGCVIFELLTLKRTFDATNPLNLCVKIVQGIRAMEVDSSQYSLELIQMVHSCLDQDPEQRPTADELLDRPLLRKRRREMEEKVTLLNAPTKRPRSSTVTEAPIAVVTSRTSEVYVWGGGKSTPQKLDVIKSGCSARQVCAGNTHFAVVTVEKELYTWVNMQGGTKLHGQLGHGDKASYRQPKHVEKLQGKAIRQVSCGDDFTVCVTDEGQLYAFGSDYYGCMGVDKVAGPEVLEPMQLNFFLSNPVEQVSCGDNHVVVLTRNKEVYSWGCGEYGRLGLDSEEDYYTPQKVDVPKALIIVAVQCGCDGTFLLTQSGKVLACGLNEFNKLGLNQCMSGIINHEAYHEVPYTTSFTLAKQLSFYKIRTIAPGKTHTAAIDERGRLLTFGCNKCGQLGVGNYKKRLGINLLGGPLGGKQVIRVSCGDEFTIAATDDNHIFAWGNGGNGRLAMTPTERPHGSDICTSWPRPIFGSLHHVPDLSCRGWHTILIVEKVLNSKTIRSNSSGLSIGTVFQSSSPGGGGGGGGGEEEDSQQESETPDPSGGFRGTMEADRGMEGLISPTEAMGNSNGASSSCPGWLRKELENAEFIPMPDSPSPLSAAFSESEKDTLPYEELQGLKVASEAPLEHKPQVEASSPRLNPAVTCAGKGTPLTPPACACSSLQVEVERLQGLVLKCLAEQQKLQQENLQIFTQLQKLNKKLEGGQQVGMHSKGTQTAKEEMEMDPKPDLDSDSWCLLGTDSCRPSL
# Sequence of Sphingosine kinase 1 (Homo sapiens) (Q9NYA1 whole entry): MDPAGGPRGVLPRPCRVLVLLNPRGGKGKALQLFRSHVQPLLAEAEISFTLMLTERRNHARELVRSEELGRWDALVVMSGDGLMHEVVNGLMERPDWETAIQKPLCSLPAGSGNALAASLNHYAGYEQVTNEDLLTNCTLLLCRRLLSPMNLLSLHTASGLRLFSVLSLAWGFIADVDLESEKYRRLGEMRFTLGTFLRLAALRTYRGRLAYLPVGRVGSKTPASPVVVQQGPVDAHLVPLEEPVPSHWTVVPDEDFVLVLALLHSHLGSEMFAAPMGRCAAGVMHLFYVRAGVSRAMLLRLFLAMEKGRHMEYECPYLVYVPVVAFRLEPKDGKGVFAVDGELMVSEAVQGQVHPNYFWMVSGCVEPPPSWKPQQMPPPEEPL
smiles,measurement,setting,value
COc1ccc(-c2nn3ncccc3c2-c2ccnc(Nc3ccc(Cl)c(C(F)(F)F)c3)n2)cc1,inhibition,[1],-2.15%
same,inhibition,[2],-0.61%
same,inhibition,[3],0.61%
same,inhibition,[4],2.8%
same,inhibition,[5],8.2%
same,inhibition,[6],5.34%
same,inhibition,[7],3.48%
same,inhibition,[8],5.25%
same,inhibition,[9],8.22%
same,inhibition,[10],4.71%
same,inhibition,[11],5.7%
same,inhibition,[12],1.43%
same,inhibition,[13],2.51%
same,inhibition,[14],2.35%
same,inhibition,[15],1.82%
same,inhibition,[16],3.06%
same,inhibition,[17],2.55%
same,inhibition,[18],3.34%
same,inhibition,[19],3.28%
same,inhibition,[20],6.79%

# — ChEMBL document CHEMBL1961873, “Compounds: GSK PKIS; Assays: Nanosyn kinase panel” (2012)
